Sampled rows, rich in hits. Any-hit rate of the full collection: about 5.3%.
Sfp PPTase inh: Sfp phosphopantetheinyl transferase inhibition; Biochemical Sfp PPTase activity, qHTS; Potency, µM, inactives show largest response in the series, negative = inhibition, hits mostly inhibitors; hit rate 3.5% among 310,000; AID 1490;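 note: the enzyme is Sfp with the accession as filed and its product quenches rhodamine fluorescence; potency is the fitted concentration of half-maximal effect; 0% = enzyme reaction without inhibitor and -100% = no enzyme wells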
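Step 1, compound plus 15 nM Sfp-PPTase, 15 min, room temperature. Step 2, add rhodamine-CoA (5 uM) and BHQ-2-YbbR (12.5 uM). Step 3, read 525/598 nm fluorescence at 0 and 30 min.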
Tau fibril FP: tau fibrillization inhibition (FP); K18 P301L tau heparin fibrillization, Alexa594 FP, 6 h; Potency, µM (highest dose often 57.7 µM), for the others: top-dose activity, negative = inhibition, actives largely listed as inhibitors; P10636; hit rate 0.39% among 280,000; note: potency is the fitted concentration of half-maximal effect; nearly all actives have a fitted effect of over 55% in size
Target sequence (P10636 561-689 P618L limits assumed): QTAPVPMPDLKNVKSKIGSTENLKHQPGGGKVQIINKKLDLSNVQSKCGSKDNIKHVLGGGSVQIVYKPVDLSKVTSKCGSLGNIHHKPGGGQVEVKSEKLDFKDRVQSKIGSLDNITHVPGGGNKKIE
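Human K18 P301L fragment (15 uM unlabeled plus 0.24 uM Alexa 594-labeled) in 100 mM sodium acetate pH 7 with compound, aggregation induced by 20 uM heparin for 6 hr at 37 C. ThT (30 uM) added for 1 hr, then Alexa 594 FP read.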
Tau fibril ThT: blocks human tau fibril formation measured by thioflavin T; P10636; recombinant tau K18 P301L, heparin-induced fibrillization, ThT fluorescence; Potency, µM (top dose mostly 57.4 µM), for the others: top-dose activity, negative = inhibition, most hits filed as inhibitors; hit rate 2.1% among 270,000; AID 1460; note: potency is the fitted concentration of half-maximal effect; nearly all actives have a fitted effect of over 55% in size
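Using a mix of unlabeled (15 uM) and Alexa 594-labeled (0.24 uM) tau K18 P301L, heparin-triggered fibrillization over 6 hr at 37 C was scored by ThT fluorescence.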
FBPA coupling cs: counter-screen for Giardia aldolase inhibitors: coupling enzyme system. coupling enzyme system counterscreen, AmpLite Red fluorescence. activity change, negative = inhibition, % at 58.2 µM, hits read low. hit rate 0.67% among 290,000. AID 2472; in the data active = activity change below about -30%
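Coupling enzymes only (glyceraldehyde-3-phosphate) + compound, at 57.5 uM final, 10 min RT; add substrate/coupling/AmpLite Red mix, 20 min RT; fluorescence ex 525/em 598 nm. Actives flag coupling-system interference.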
KDM4E inh: blocks human JMJD2E demethylase activity; Potency, µM (titrated, usually from 57.1 µM), inactives show top-dose activity change, negative = inhibition, usual class: inhibitors; JMJD2E catalytic domain, FDH-coupled NADH fluorescence (FDH is formaldehyde dehydrogenase); hit rate 1.6% among 230,000; active = well fitted inhibition curve with a large enough effect, not every such curve was filed as active; inconclusive = small, poorly fitted or top-dose-only effect, or another doubt; inactive = no such curve, though single readings can be large or run the other way;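 note: potency is the fitted concentration of half-maximal effect; 0% = wells with enzyme and -100% = buffer wells without enzyme; nearly all actives have a fitted effect of over 50% in size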
Target sequence (B2RXH2 1-337 limits assumed): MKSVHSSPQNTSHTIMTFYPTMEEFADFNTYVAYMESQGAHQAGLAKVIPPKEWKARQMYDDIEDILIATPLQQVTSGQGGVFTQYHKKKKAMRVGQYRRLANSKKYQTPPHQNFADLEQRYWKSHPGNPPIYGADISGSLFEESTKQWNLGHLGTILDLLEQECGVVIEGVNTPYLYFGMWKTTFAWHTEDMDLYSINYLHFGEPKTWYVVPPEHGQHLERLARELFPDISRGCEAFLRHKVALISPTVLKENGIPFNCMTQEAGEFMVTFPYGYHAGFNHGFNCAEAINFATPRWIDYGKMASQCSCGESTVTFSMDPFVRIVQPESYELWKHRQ
Tau fluor cs: counter-screen for tau fibril formation inhibitors | hit rate 0.93% among 280,000 | AID 1463 | tau K18 P301L Alexa594 fluorescence, heparin fibrillization | Potency, µM (doses to about 57.7 µM), without a hit: at the top dose activity change, negative = decrease; note: potency is the fitted concentration of half-maximal effect; nearly all actives have a fitted effect of over 55% in size
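Human tau K18 P301L (15 uM unlabeled, 0.24 uM Alexa 594-labeled) in 100 mM sodium acetate pH 7 with 20 uM heparin, 6 hr at 37 C. ThT 30 uM added, 1 hr ambient; Alexa 594 FP and total fluorescence read at 555/632 nm.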
Starred values were filed as active, the others as inactive; [ ] = remark or other dose. Unless noted, calls come from the whole dose curve; as a rule, active = well fitted curve in the direction sought with a large enough effect; inconclusive = small, poorly fitted or top-dose-only effect, or another doubt; inactive = no such curve, though single readings can be large; an effect the other way counts as inactive or inconclusive. Unless noted, % is set by controls: 0 for no effect and ±100 for the full control effect.

COn1c(C)c(C(C)=O)c2c3nonc3ccc21 was read as Sfp PPTase inh -24%, Tau fibril FP inconclusive, Tau fibril ThT 14µM*, FBPA coupling cs -47*, KDM4E inh inconclusive and Tau fluor cs -15%.
`CN(C)S(=O)(=O)c1cc(NC(=O)CSc2ncc(C(F)(F)F)cc2Cl)ccc1Cl` gave Sfp PPTase inh -10%, Tau fibril FP 28µM*, Tau fibril ThT 1%, FBPA coupling cs -4, KDM4E inh 7% and Tau fluor cs inconclusive.
For Cc1ccc(C2=NN=C(NC(=O)CSc3nnc4c5ccccc5n(C)c4n3)SC2)cc1 the results were Sfp PPTase inh 3%, Tau fibril FP inconclusive, Tau fibril ThT 2.8µM*, FBPA coupling cs 1, KDM4E inh -1% and Tau fluor cs -22%.
`COc1cccc(NC(=O)Cn2cc(C(=O)C3CCCCC3)c3ccccc32)c1` gave Tau fibril FP inconclusive, Tau fibril ThT 2% and Tau fluor cs inconclusive.
For O=c1c(-c2cc(F)cc(F)c2)nc2cncnc2n1Cc1ccccc1 the results were Sfp PPTase inh -7% and FBPA coupling cs 1.
`O=C1c2ccccc2-c2onc3c(NCCO)cc(NC4CCCCC4)c1c23` gave Tau fibril FP inconclusive, Tau fibril ThT 7.9µM* and Tau fluor cs 11µM*[quencher].
Screening COCCCn1c(SCc2ccccc2F)nc2c(sc3ccccc32)c1=O returned Tau fibril FP -10%, Tau fibril ThT -1% and Tau fluor cs -10%.
`Cn1c(-c2cc3c(C(F)(F)F)nn(C)c3s2)n[nH]c1=S` gave Sfp PPTase inh inconclusive, Tau fibril FP -3%, Tau fibril ThT -9%, FBPA coupling cs 5, KDM4E inh inconclusive and Tau fluor cs 2%.
`Cc1ccc(NC(=O)CN2C(=O)S/C(=C/c3ccc(-c4cc(C(=O)O)ccc4C)o3)C2=O)cc1C` gave Sfp PPTase inh 56µM*, Tau fibril FP -11%, Tau fibril ThT inconclusive, FBPA coupling cs 7, KDM4E inh inconclusive and Tau fluor cs -16%.
Screening O=S(=O)(NCC(c1cccs1)S(=O)(=O)c1ccccc1)c1ccc(F)cc1 (stereo not given) returned Tau fibril FP -8%, Tau fibril ThT 2% and Tau fluor cs -16%.
Screening CN(C)CCCN(C(=O)c1cc(-c2cccs2)nc2ccccc12)c1nc2c(F)cccc2s1 returned Sfp PPTase inh 79µM*.
Screening O=C1c2ccccc2NC(c2cccc(O)c2)N1O (stereo not given) returned Sfp PPTase inh -13% and FBPA coupling cs -1.
For Nc1ccc2nc(-c3cccc(-c4nc5ccc(N)cc5[nH]4)n3)[nH]c2c1 the results were Sfp PPTase inh 32µM* and FBPA coupling cs -1.
For NS(=O)(=O)c1ccc(NC(=S)N2CCC(Cc3ccccc3)CC2)cc1 the results were Sfp PPTase inh 22µM* and FBPA coupling cs 3.
Screening Cc1cccc(N2CCN(C(=O)c3ccc4c(c3)NC(=O)C(CSCc3cccc(F)c3)N4)CC2)c1C (stereo not given) returned Sfp PPTase inh 89µM*.
`COC(=O)c1c(NS(C)(=O)=O)sc2c1CCCC2` gave Sfp PPTase inh 18µM*, Tau fibril FP -10%, Tau fibril ThT -16%, FBPA coupling cs 1, KDM4E inh -2% and Tau fluor cs -1%.
`COc1cc(NC(=O)c2nn(-c3ccc(F)cc3)c(=O)n(C)c2=O)cc(OC)c1OC` gave Tau fibril FP 3%, Tau fibril ThT 1% and Tau fluor cs 1%.
Screening CCOc1ccc(NC(=O)N2CC=C(c3c[nH]c4ccccc34)CC2)cc1 returned Tau fibril FP -8%, Tau fibril ThT 4.5µM* and Tau fluor cs 16µM*[quencher].
Cc1ccc2c(=O)c(C(=O)c3cccc(Cl)c3)cn(CC(=O)Nc3ccccc3C(F)(F)F)c2n1 was read as Tau fibril FP inconclusive, Tau fibril ThT inconclusive and Tau fluor cs -1%.
COc1ccc(C(=O)/C=C/C(=O)N(CC(=O)NC2CCCCC2)CC2CCCO2)c(O)c1 (stereo not given) was read as Sfp PPTase inh 3.2µM*, Tau fibril FP inconclusive, Tau fibril ThT inconclusive, FBPA coupling cs 4, KDM4E inh inconclusive and Tau fluor cs 0%.
Screening CCOc1c(Br)cc(C2CC(=O)Nc3cc4c(cc32)OCO4)cc1OC (stereo not given) returned Tau fibril FP 9%, Tau fibril ThT inconclusive and Tau fluor cs -29%.
Screening CCCN1C/C(=C/c2ccc3c(c2)OCO3)C(=O)/C(=C/c2ccc3c(c2)OCO3)C1 returned Sfp PPTase inh 40µM*, Tau fibril FP inconclusive, Tau fibril ThT 22µM*, FBPA coupling cs 1, KDM4E inh 10µM* and Tau fluor cs -22%.
Screening Nc1nc(N)c(N=Nc2ccc(C(=O)O)cc2)c(N)n1 returned Sfp PPTase inh -4%, Tau fibril FP 4%, Tau fibril ThT 14µM*, FBPA coupling cs -1, KDM4E inh -2% and Tau fluor cs -10%.
`Cc1cc(C)nc(SC2CC(=O)N(c3ccc(C)c(C)c3)C2=O)n1` (stereo not given) gave Sfp PPTase inh 1% and FBPA coupling cs 3.
`CCOc1cc(/C=N/Nc2nc(=O)[nH]nc2C)ccc1O` gave Sfp PPTase inh 71µM*, Tau fibril FP 9%, Tau fibril ThT -15%, FBPA coupling cs -4, KDM4E inh 4% and Tau fluor cs -1%.
`Cc1ccc(C(=O)Nc2cccc([N+](=O)[O-])c2)cc1S(=O)(=O)Nc1ccc(C(=O)O)cc1` gave Sfp PPTase inh -12%, Tau fibril FP -1%, Tau fibril ThT -16%, FBPA coupling cs 2, KDM4E inh -3% and Tau fluor cs -18%.
Screening CC(=O)OCCC(C)CCC=C(C)C (stereo not given) returned Sfp PPTase inh 12%, Tau fibril FP -7%, Tau fibril ThT -3%, FBPA coupling cs 0, KDM4E inh 7% and Tau fluor cs -10%.
`O=c1cc(-c2ccccc2)oc2ccc(O)cc12` gave Sfp PPTase inh -10%, Tau fibril FP 0%, Tau fibril ThT inconclusive, FBPA coupling cs 0, KDM4E inh -5% and Tau fluor cs -9%.
